Source: PubChem
TGFb inhibitor – qHTS for Inhibitors of TGF-b; HepG2 CAGA-GFP TGF-b/SMAD3 reporter, GFP fluorescence, 18 h; TGF-beta stimulated, 500 pg/mL final; Potency, µM (doses to about 46.1 µM), most hits filed as inhibitors; 410,000 compounds, 1.2% hits; note: nearly all actives have a fitted effect of over 65% in size
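Smad-responsive CAGA-GFP expression was quantified in HEPG2 cells exposed to compounds and 500 pg/mL final TGF-beta for 18 h at 37 degrees C; unstimulated wells defined full inhibition.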
ASM inhibitor – Inhibitors of Secretory Acid Sphingomyelinase (S-ASM): qHTS; Sphingomyelin phosphodiesterase (Homo sapiens), P17405; placental ASM, HMU-PC fluorogenic substrate, 60 min; Potency, µM (highest dose often 57.5 µM), usual class: inhibitors; 340,000 compounds, 0.006% hits; AID 504937, 2011
Target sequence (P17405 47-631 limits assumed): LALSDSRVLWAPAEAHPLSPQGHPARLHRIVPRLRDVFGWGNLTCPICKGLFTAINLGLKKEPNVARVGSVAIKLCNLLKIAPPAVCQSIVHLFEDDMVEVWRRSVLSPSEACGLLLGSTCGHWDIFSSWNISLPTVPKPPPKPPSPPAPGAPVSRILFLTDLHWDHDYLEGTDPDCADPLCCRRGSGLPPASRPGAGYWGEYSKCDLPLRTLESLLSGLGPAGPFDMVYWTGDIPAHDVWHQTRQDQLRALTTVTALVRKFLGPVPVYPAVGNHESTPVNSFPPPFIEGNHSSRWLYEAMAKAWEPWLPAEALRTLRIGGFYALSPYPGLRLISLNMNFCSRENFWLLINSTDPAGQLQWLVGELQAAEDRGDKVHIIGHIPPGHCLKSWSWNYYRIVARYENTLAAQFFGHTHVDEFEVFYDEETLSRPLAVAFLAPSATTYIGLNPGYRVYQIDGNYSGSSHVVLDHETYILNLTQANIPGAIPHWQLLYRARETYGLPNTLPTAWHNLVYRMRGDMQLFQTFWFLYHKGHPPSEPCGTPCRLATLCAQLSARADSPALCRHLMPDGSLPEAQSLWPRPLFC
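Steps: dispense placental human ASM, pin compound, wait 10 min at room temperature, add HMU-PC0 substrate at 9 uM final, incubate 60 min at 37 °C, add stop solution raising pH to 10, read fluorescence.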
HepG2 viability – qHTS for Inhibitors of TGF-b: Cytotox Counterscreen. HepG2 CAGA-GFP viability, ATP luminescence, 18 h. AID 588856, 2011. 410,000 compounds, 0.76% hits. Potency, µM (series often up to 46.1 µM), actives largely listed as cytotoxic
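CellTiter-Glo luminescence gave cytotoxicity after 18 hours at 37 degrees C. The cells were HepG2 CAGA-GFP in 1% FBS DMEM, stimulated with 500 pg/mL TGF-beta after compound addition. %Activity was normalised to no-cell wells (complete cell-killing) and DMSO (no toxicity), and curves were fitted and classified.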
IL-1B inflam inh – qHTS for Inhibitors of Inflammasome Signaling: IL-1-beta AlphaLISA Primary Screen; AID 743279, 2014; 360,000 compounds, 4.7% hits; activity change, % at 57.5 µM; THP-1 LPS/ATP IL-1B secretion, AlphaLISA, 16 h; stronger effect = lower value; in the data active = activity change below about -50%; inconclusive = mostly about -30% to -49%
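Secreted IL-1B measured by AlphaLISA bead assay after 16 h compound exposure of THP-1 cells; compounds (final up to 57.5 uM) added 1 h before LPS (250 ng/mL) and ATP (1.25 mM) stimulation; lower signal means less secretion.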
DT40 TDP1 CPT – qHTS for Inhibitors of human tyrosyl-DNA phosphodiesterase 1 (TDP1): qHTS in cells in presence of CPT | AID 686979, 2013 | 420,000 compounds, 12% hits | Potency, µM (doses to about 46.2 µM), actives largely listed as inhibitors | chicken DT40 Tdp1-/-;hTDP1 cells + 20 nM CPT, ATP luminescence, 48 h; note: nearly all actives have a fitted effect of over 55% in size
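Chicken DT40 Tdp1-/- cells complemented with human TDP1, 400 cells/well, exposed to compounds plus 20 nM camptothecin for at least 48 h at 37 C; viability read as ATP content by CellTiter-Glo luminescence.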
TDP1 cell noCPT – qHTS for Inhibitors of human tyrosyl-DNA phosphodiesterase 1 (TDP1): qHTS in cells in absence of CPT; DT40 Tdp1-/- hTDP1 cells, no CPT, ATP luminescence, 48 h; Potency, µM (top dose mostly 46.2 µM), actives largely listed as inhibitors; 420,000 compounds, 15% hits; note: nearly all actives have a fitted effect of over 55% in size
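Stably hTDP1-transfected Tdp1-null chicken DT40 cells were treated with library compounds minus camptothecin and grown for at least 48 hr at 37 °C, after which cellular ATP was quantified by luminescence.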
Numbers stand for hits; - = inactive; ? = inconclusive; . = not tested or not shown; ! = a repeat was not active; [ ] = dose if it differs, or a comment. Rows were chosen to be rich in hits. Some 19% of all compounds tested hit in one or more screens of this group. Unless noted, calls come from the whole dose curve; as a rule, active = well fitted curve in the direction sought with a large enough effect; inconclusive = small, poorly fitted or top-dose-only effect, or another doubt; inactive = no such curve, though single readings can be large; an effect the other way counts as inactive or inconclusive.

SMILES | TGFb inhibitor | ASM inhibitor | HepG2 viability | IL-1B inflam inh | DT40 TDP1 CPT | TDP1 cell noCPT
COc1ccc(NC(=O)c2ccc(Cl)nc2)cc1S(=O)(=O)N1CCCCC1 | ? | - | - | - | ? | ?
CC(Oc1ccccc1F)C(=O)NNC(=O)CCNC(=O)c1ccco1 (stereo not drawn) | - | - | - | - | - | -
Cc1ccc(NC(=O)CCc2nnc3ccc(N4CCC5(CC4)OCCO5)nn23)nc1 | - | - | - | - | - | -
COc1ccccc1/C=C/C(=O)N1CCOCC1 | - | - | - | - | - | -
COc1ccc(N(CC(=O)Nc2ccccc2C(N)=O)S(=O)(=O)c2ccc(C)c([N+](=O)[O-])c2)cc1 | - | - | - | ? | ? | 23µM
CNC(=S)Nc1cccc(-c2cnc3ccccc3n2)c1 | - | - | - | - | ? | ?
Cc1cc(C)c2c(-n3cccc3)c(C(=O)NCCCN3CCCCC3C)sc2n1 (stereo not drawn) | - | . | - | . | ? | -
COc1ccc(C)cc1Nc1c2c(nc3nc(-c4cccs4)nn13)CCCC2 | - | . | - | . | - | -
O=C(Nc1ccccc1C(=O)N1CCN(Cc2ccccc2)CC1)c1ccc(F)cc1 | - | . | - | - | - | ?
COC(=O)[C@@]12C[C@@H](CC(=O)N3CCCCC3)C(=O)N(Cc3ccco3)C1=CCC(C)(C)C2 | . | . | . | - | 23.1µM | ?
CCNC(=O)c1c(NC(C)=O)sc2c1CCCC2 | - | - | - | - | - | -
Cc1ccccc1NC(=O)/C(=C/c1ccccc1)c1ccccc1 | - | - | - | - | 20.6µM | 11.6µM
COCCNC(=O)c1sc2nc(-c3ccccc3)cn2c1C | - | - | - | - | - | -
CC(NC(=O)CN(c1cccc(C(F)(F)F)c1)S(=O)(=O)c1ccc(Cl)c([N+](=O)[O-])c1)c1ccccc1 (stereo not drawn) | ? | - | - | -91 | 4.6µM | 9.2µM
Cc1c(C(=O)Nc2ccccc2)sc2nc(-c3ccccc3)cn12 | - | - | - | ? | 18.4µM | ?
CCC(CC)Nc1ccc(C(CC(N)=O)NC(=O)c2ccccc2)cc1[N+](=O)[O-] (stereo not drawn) | - | - | - | - | 16µM | 15µM
COCCNC(=O)C1CCCN(C(=O)c2ccc3c(c2)C(C)(C)CCC3(C)C)CC1 (stereo not drawn) | - | . | - | - | 13µM | ?
CC(C)(C)C(=O)Cn1c(=O)n(CCCCCC(=O)NCc2ccc3c(c2)OCO3)c(=O)c2sccc21 | ? | . | - | . | ? | ?
COc1cc(C(=O)NNC(=O)CNC(=O)C2CCCCC2)ccc1OC(C)C | - | - | - | - | - | -
CCc1c(C)sc2nc3c(C(=O)N4CCOCC4)cc(C(=O)c4ccccc4O)cn3c(=O)c12 | - | - | - | -64.2 | 23.1µM | 14.6µM
COCCN1C(=O)COc2ccccc2C1C(=O)NC(C)(C)C (stereo not drawn) | . | . | . | - | - | -
COc1ccc(Cl)cc1C(=O)n1cnc2ccccc21 | - | - | - | - | - | -
Cc1c(Cl)cccc1NC(=S)NCCc1ccc(C(F)(F)F)cc1 | ? | - | - | -102.2 | ? | 16.4µM
CC(C)NC(=O)c1ccc(-n2c(-c3ccccc3)cc3c2CCCC3)cc1 | ? | . | - | . | ? | ?
CCC(CC)C(=O)N(C)c1c(C)nc2c(OCC3CCCCC3)cccn12 | ? | . | - | - | ? | 13µM
COc1ccc2c(c1)c(CC(=O)Nc1nnc(C3CC3)s1)c(C)n2C(=O)c1ccc(Cl)cc1 | - | - | - | - | 14.6µM | 8.2µM
CCCN(CCC)CCCNC(=O)c1cc2c(=O)n(C)c3ccccc3c2s1 | - | . | - | . | ? | 18.4µM
COc1ccc(C2=C(C)C(=O)N(Cc3ccc(C(=O)Nc4cc(C)ccc4C)cc3)S2(=O)=O)cc1 | - | . | - | . | 18µM | 10µM
COc1ccc(S(=O)(=O)NCc2ccncc2)cc1NC(=O)c1ccccc1 | - | - | - | - | 21µM | 16µM
